Measured values as given in PubChem BioAssay (NCI).
This is part of a sample that, as a whole, favours compounds with a hit. Of some 83,000 tested, about 20% had one in any assay.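 Percent growth is the endpoint: 0 to 100 indicates growth inhibition (40 means 60% inhibition), 0 means no net growth, and negative values indicate cell death.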 Unmarked numbers belong to inactive results. Active and inactive are the calls of the source. The calls were made as follows: active = growth percent below 10; inactive = the rest.

Key:
Assay in all cases: NCI-60 one-dose screen, 48 h (100 = growth as untreated, 0 = no growth, -100 = all killed)
Settings in all cases: 10 µM unless noted
DU-145 prostate = system: DU-145 prostate
K-562 leukemia = system: K-562 leukemia
MALME-3M melanoma = system: MALME-3M melanoma
MDA-MB-231 breast = system: MDA-MB-231 breast
RXF 393 renal = system: RXF 393 renal
SF-268 CNS = system: SF-268 CNS
SF-295 CNS = system: SF-295 CNS
SF-539 CNS = system: SF-539 CNS
UACC-257 melanoma = system: UACC-257 melanoma
M14 melanoma = system: M14 melanoma
HCT-15 colon = system: HCT-15 colon
HT29 colon = system: HT29 colon
SNB-75 CNS = system: SNB-75 CNS
SNB-19 CNS = system: SNB-19 CNS
U251 CNS = system: U251 CNS
PC-3 prostate = system: PC-3 prostate
SK-MEL-5 melanoma = system: SK-MEL-5 melanoma
UACC-62 melanoma = system: UACC-62 melanoma
LOX IMVI melanoma = system: LOX IMVI melanoma
SK-MEL-28 melanoma = system: SK-MEL-28 melanoma

| Structure (SMILES) | growth (DU-145 prostate) [%] | growth (K-562 leukemia) | growth (MALME-3M melanoma) | growth (MDA-MB-231 breast) | growth (RXF 393 renal) | growth (SF-268 CNS) [%] | growth (SF-295 CNS) | growth (SF-539 CNS) | growth (UACC-257 melanoma) | growth (M14 melanoma) | growth (HCT-15 colon) | growth (HT29 colon) [%] | growth (SNB-75 CNS) | growth (SNB-19 CNS) [%] | growth (U251 CNS) [%] | growth (PC-3 prostate) | growth (SK-MEL-5 melanoma) | growth (UACC-62 melanoma) | growth (LOX IMVI melanoma) | growth (SK-MEL-28 melanoma) |
| --- | --- | --- | --- | --- | --- | --- | --- | --- | --- | --- | --- | --- | --- | --- | --- | --- | --- | --- | --- | --- |
| O=C(Nc1ccc(I)cc1F)c1cc(I)ccc1O | 21.2 | 7.64% (active) | -26.9% (active) | -34.7% (active) | -9.34% (active) | 13.6 | -34% (active) | 9.88% (active) | -17% (active) | 5.74% (active) | 4.84% (active) | 78.7 | 1.71% (active) | 17.5 | 16.1 | 7.79% (active) | -95.8% (active) | -24.1% (active) | 8.01% (active) | 5.11% (active) |
| CCOC(=O)c1cn2ncnc(Oc3ccc(NC(=O)NCCN4CCN(C)CC4)c(Cl)c3)c2c1C | 81.2 | 10.9% | 28.3% | 72% | 35.8% | 81.4 | 94.8% | 78.5% | -15.9% (active) | -23.7% (active) | 39.6% | 19.7 | 86.3% | 87.7 | 63.3 | 50.5% | 47.6% | 34% | 66.2% | 13.3% |
| O=c1cc(SCc2ccccc2)nc[nH]1 | 121 | 113% | 111% | 113% | 124% | 106 | 100% | 108% | 108% | 106% | 105% | 109 | 93.7% | 107 | 107 | 97.7% | 113% | 108% | 107% | 133% |
| COc1ccc(-c2[nH]c3ccc(OC)cc3c2/C=C(\C#N)S(=O)(=O)c2ccccc2)cc1 | 17.3 | 19.8% | 61.3% | 14.9% | -7.82% (active) | 33.8 | 10.6% | -37.8% (active) | 81.7% | 25.3% | 22.6% | 13.2 | 8.92% (active) | 31.1 | 24.8 | 24.8% | -25.5% (active) | 22% | 36.4% | 43.2% |
| COc1ccc(C2NC(=O)C(C#N)c3c2sc2c(F)cccc32)c(OC)c1 (stereo not given) | 90.5 | 23.9% | 39.8% | 72.7% | 9.65% (active) | 52.1 | 27.7% | 8.87% (active) | 68.3% | 37.8% | 36.3% | 66.1 | -5.26% (active) | 44.2 | 39.3 | 56.8% | 81.8% | 42.3% | 39.7% | 55.1% |
| CN(C)CC#Cc1ccc2ncc(C#N)c(Nc3ccc(F)c(Cl)c3)c2c1 | 22.4 | 51.4% | 45.1% | 56.1% | 32.4% | 59.2 | 65.4% | 62.4% | 76% | 40.5% | 32% | 66 | 48.1% | 76.4 | 63.8 | 40.5% | 51.4% | 42.9% | 49% | 69.4% |
| CN1CCN(c2ccc(-c3ccc4ncc(C#N)c(Nc5ccc(F)c(Cl)c5)c4c3)cc2)CC1 | 29.1 | 0.404% (active) | -63.5% (active) | 76.8% | 27.3% | 50.8 | 69.6% | 54.3% | -0.414% (active) | -33.5% (active) | -12.9% (active) | 18.2 | 75.5% | 72.7 | 50 | 45.8% | 58.1% | 69.7% | 43% | -43.1% (active) |
| COc1c(B(O)O)cc(C)cc1-c1nc2ccc3[nH]ncc3c2c2c1CCCC2 | 72.6 | 24.1% | 91.6% | 23.4% | -2.67% (active) | 50 | 53.1% | 12.5% | 102% | 97.4% | 21.6% | 38.6 | -34.4% (active) | 74 | 60.6 | 61.9% | 80.4% | 69.5% | 30.7% | 93.8% |
